Laboratory results as given in PubChem BioAssay (Tox21).
Records with an inconclusive call do not appear. Active and inactive are the calls of the source. Calls follow the shape of the dose curve; as a rule, active = well fitted curve in the direction sought with a large enough effect in the repeat runs; inconclusive = weak or mixed curves; inactive = no such curve, though single readings can be large; an effect the other way counts as inactive or inconclusive.

Experiments:
[1] = A CellTox Green Cytotoxicity Assay to monitor cytotoxicity in HEK293 cells - 40 hour (AID 1224871); also: nearly all actives have a fitted effect of over 45% in size
In short: (§1)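 HEK293 cells premixed with CellTox Green dye were seeded at 600 cells/well and left 5 h at 37 C/5% CO2 before pin transfer of 23 nL compound in DMSO. Fluorescence from dye bound to dead-cell DNA was read during 40 h treatment.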

[2] = qHTS RealTime-Glo MT Cell Viability Assay in HEK293 cells - 16 hour (AID 1224872); also: top concentration of the series differs between compounds; nearly all actives have a fitted effect of over 50% in size
In short: (§2)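 Reads taken at 0, 8, 16, 24, 32 and 40 h from the same wells. HEK293 cells (600/well) carried RealTime-Glo reagents from seeding, with compound added after a 5 h settle at 37 C.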

[3] = qHTS RealTime-Glo MT Cell Viability Assay in HepG2 cells - 8 hour (AID 1224873); also: nearly all actives have a fitted effect of over 55% in size
In short: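 HepG2 cells mixed with RealTime-Glo MT reagents (NanoLuc plus cell-permeant prosubstrate) were seeded at 600 cells/well, incubated 5 h at 37 C/5% CO2, then pinned with compounds in DMSO; nonlytic luminescence tracked viability during 40 h treatment.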

[4] = qHTS RealTime-Glo MT Cell Viability Assay in HEK293 cells - 40 hour (AID 1224874); conditions: RealTime-Glo luminescence; max response: active compounds read low; also: nearly all actives have a fitted effect of over 50% in size
In short: (§3)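 HEK293 cells mixed with RealTime-Glo reagents (NanoLuc plus cell-permeant prosubstrate) at 600 cells/well, preincubated 5 h at 37 C/5% CO2, then given 23 nL compound in DMSO. Nonlytic luminescence from viable cells was read at 0, 8, 16, 24, 32 and 40 h.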

[5] = A CellTox Green Cytotoxicity Assay to monitor cytotoxicity in HEK293 cells - 24 hour (AID 1224875); also: series mostly up to about 77 µM; nearly all actives have a fitted effect of over 45% in size
In short: as §1

[6] = A CellTox Green Cytotoxicity Assay to monitor cytotoxicity in HepG2 cells - 16 hour (AID 1224876); also: nearly all actives have a fitted effect of over 45% in size
In short: (§4)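 HepG2 cells were seeded together with the CellTox Green dye at 600 cells/well, left 5 h at 37 C/5% CO2, then given compounds in DMSO. Fluorescence from dye bound to dead-cell DNA was read repeatedly over 40 h of treatment at 37 C.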

[7] = qHTS RealTime-Glo MT Cell Viability Assay in HepG2 cells - 32 hour (AID 1224877); also: nearly all actives have a fitted effect of over 55% in size
In short: (§5)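 HepG2 suspension premixed with RealTime-Glo reagents is plated at 600 cells per well and left 5 h at 37 C/5% CO2. Compounds in DMSO then go in, and bioluminescence reflecting viable cell number is recorded over 40 h.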

[8] = A CellTox Green Cytotoxicity Assay to monitor cytotoxicity in HepG2 cells - 24 hour (AID 1224878); also: nearly all actives have a fitted effect of over 45% in size
In short: as §4

[9] = A CellTox Green Cytotoxicity Assay to monitor cytotoxicity in HepG2 cells - 40 hour (AID 1224879); also: nearly all actives have a fitted effect of over 40% in size
In short: as §4

[10] = qHTS RealTime-Glo MT Cell Viability Assay in HEK293 cells - 0 hour (AID 1224880)
In short: as §3

[11] = A CellTox Green Cytotoxicity Assay to monitor cytotoxicity in HEK293 cells - 32 hour (AID 1224881); also: nearly all actives have a fitted effect of over 40% in size
In short: as §1

[12] = A CellTox Green Cytotoxicity Assay to monitor cytotoxicity in HepG2 cells - 0 hour (AID 1224882); also: nearly all actives have a fitted effect of over 35% in size; also: potency is read from the fitted curve at half-maximal effect
In short: as §4

[13] = A CellTox Green Cytotoxicity Assay to monitor cytotoxicity in HepG2 cells - 32 hour (AID 1224883); also: nearly all actives have a fitted effect of over 50% in size
In short: as §4

[14] = A CellTox Green Cytotoxicity Assay to monitor cytotoxicity in HEK293 cells - 8 hour (AID 1224884); also: nearly all actives have a fitted effect of over 35% in size
In short: as §1

[15] = qHTS RealTime-Glo MT Cell Viability Assay in HepG2 cells - 16 hour (AID 1224885); also: nearly all actives have a fitted effect of over 50% in size
In short: as §5

[16] = qHTS RealTime-Glo MT Cell Viability Assay in HEK293 cells - 24 hour (AID 1224886)
In short: as §2

[17] = qHTS RealTime-Glo MT Cell Viability Assay in HEK293 cells - 8 hour (AID 1224887)
In short: as §3

[18] = A CellTox Green Cytotoxicity Assay to monitor cytotoxicity in HEK293 cells - 16 hour (AID 1224888); also: nearly all actives have a fitted effect of over 35% in size
In short: as §1

[19] = qHTS RealTime-Glo MT Cell Viability Assay in HepG2 cells - 0 hour (AID 1224889); also: nearly all actives have a fitted effect of over 50% in size
In short: as §5

[20] = A CellTox Green Cytotoxicity Assay to monitor cytotoxicity in HepG2 cells - 8 hour (AID 1224890); also: nearly all actives have a fitted effect of over 45% in size
In short: as §4
% is scaled to controls: 0 for no effect and ±100 for the full control effect.

NC(=O)NC1N=C([O][Al])NC1=O (stereo unspecified)
inactive: Potency [1] | Potency [2] | outcome [3] | max response [4] 1.53% | outcome [5] | outcome [6] | Potency [7] | outcome [8] | Potency [9] | Potency [10] | outcome [11] | Potency [12] | Potency [13] | outcome [14] | outcome [15] | Potency [16] | Potency [17] | outcome [18] | Potency [19] | outcome [20]

Cc1ccc(C(=O)Nc2ccc(S(=O)(=O)O)c3cc(S(=O)(=O)O)cc(S(=O)(=O)O)c23)cc1NC(=O)c1cccc(NC(=O)Nc2cccc(C(=O)Nc3cc(C(=O)Nc4ccc(S(=O)(=O)O)c5cc(S(=O)(=O)O)cc(S(=O)(=O)O)c45)ccc3C)c2)c1
inactive: Potency [1] | Potency [2] | outcome [3] | max response [4] 4.78% | outcome [5] | outcome [6] | Potency [7] | outcome [8] | Potency [9] | Potency [10] | outcome [11] | Potency [13] | outcome [14] | outcome [15] | Potency [16] | Potency [17] | outcome [18] | Potency [19] | outcome [20]
active: Potency [12] 23.9 µM

Nc1ccn([C@@H]2O[C@H](CO)[C@@H](O)C2O)c(=O)n1 (stereo partly specified)
inactive: Potency [1] | Potency [2] | outcome [3] | max response [4] 6.25% | outcome [5] | outcome [6] | Potency [7] | outcome [8] | Potency [9] | Potency [10] | outcome [11] | Potency [12] | Potency [13] | outcome [14] | outcome [15] | Potency [16] | Potency [17] | outcome [18] | outcome [20]

CC[C@H]1OC(=O)[C@H](C)[C@@H](O[C@H]2C[C@@](C)(OC)[C@@H](O)[C@H](C)O2)[C@H](C)[C@@H](O[C@@H]2O[C@H](C)C[C@H](N(C)C)[C@H]2O)[C@](C)(OC)C[C@@H](C)C(=O)[C@H](C)[C@@H](O)[C@]1(C)O
inactive: Potency [1] | Potency [2] | outcome [3] | max response [4] -20.3% | outcome [5] | outcome [6] | Potency [7] | outcome [8] | Potency [9] | Potency [10] | outcome [11] | Potency [12] | Potency [13] | outcome [14] | outcome [15] | Potency [16] | Potency [17] | outcome [18] | Potency [19] | outcome [20]

CC(C(=O)O)c1cccc(Oc2ccccc2)c1 (stereo unspecified)
inactive: Potency [1] | Potency [2] | outcome [3] | max response [4] -2.21% | outcome [5] | outcome [6] | Potency [7] | outcome [8] | Potency [9] | Potency [10] | outcome [11] | Potency [12] | Potency [13] | outcome [14] | outcome [15] | Potency [16] | Potency [17] | outcome [18] | Potency [19] | outcome [20]

CC(C)COC(=O)c1ccc(N)cc1
inactive: Potency [1] | Potency [2] | outcome [3] | max response [4] -12.8% | outcome [5] | outcome [6] | Potency [7] | outcome [8] | Potency [9] | Potency [10] | outcome [11] | Potency [12] | Potency [13] | outcome [14] | outcome [15] | Potency [16] | Potency [17] | outcome [18] | Potency [19] | outcome [20]

CC(C)(C)OC(=O)c1cccc(N)c1
inactive: Potency [1] | Potency [2] | outcome [3] | max response [4] -10% | outcome [5] | outcome [6] | Potency [7] | outcome [8] | Potency [9] | Potency [10] | outcome [11] | Potency [12] | outcome [14] | outcome [15] | Potency [16] | Potency [17] | outcome [18] | outcome [20]

CCCCCCCC1CCCC1=O (stereo unspecified)
inactive: Potency [1] | Potency [2] | outcome [3] | max response [4] 18.6% | outcome [5] | outcome [6] | Potency [7] | outcome [8] | Potency [9] | Potency [10] | outcome [11] | Potency [12] | outcome [14] | outcome [15] | Potency [16] | Potency [17] | outcome [18] | Potency [19] | outcome [20]

CO[C@@]1(NC(=O)C(C(=O)O)c2ccc(O)cc2)C(=O)N2C(C(=O)O)=C(CSc3nnnn3C)CO[C@@H]21 (stereo partly specified)
inactive: Potency [1] | Potency [2] | outcome [3] | max response [4] 11.1% | outcome [5] | outcome [6] | Potency [7] | outcome [8] | Potency [9] | Potency [10] | outcome [11] | Potency [13] | outcome [14] | outcome [15] | Potency [16] | Potency [17] | outcome [18] | Potency [19] | outcome [20]

NCCCC(N)(C(=O)O)C(F)F (stereo unspecified)
inactive: Potency [1] | Potency [2] | outcome [3] | max response [4] 0.24% | outcome [5] | outcome [6] | Potency [7] | outcome [8] | Potency [9] | Potency [10] | outcome [11] | Potency [12] | Potency [13] | outcome [14] | outcome [15] | Potency [16] | Potency [17] | outcome [18] | outcome [20]

O=C(O)Cc1csc(-c2ccc(Cl)cc2)n1
inactive: Potency [1] | Potency [2] | outcome [3] | max response [4] 1.2% | outcome [5] | outcome [6] | Potency [7] | outcome [8] | Potency [9] | Potency [10] | outcome [11] | Potency [12] | Potency [13] | outcome [14] | outcome [15] | Potency [16] | Potency [17] | outcome [18] | outcome [20]

CN1CCN(c2cc3c(nn2)Oc2ccccc2N3C)CC1
inactive: cytotoxicity increase [1] -14.2% [at 15.8 µM] | activity change, negative = cytotoxicity [2] 0.378% [at 15.8 µM] | viability change, negative = cytotoxic [3] -9.11% [at 15.8 µM] | max response [4] -0.461% | activity change [5] -12.9% [at 15.8 µM] | cytotoxicity increase [6] -0.721% [at 15.8 µM] | activity change, negative = cytotoxic [7] 3.07% [at 15.8 µM] | cytotoxicity [8] -2.46% [at 15.8 µM] | cytotoxicity increase [9] -1.51% [at 15.8 µM] | activity change, negative = cytotoxicity [10] -0.369% [at 15.8 µM] | cytotoxicity increase [11] -14.8% [at 15.8 µM] | cytotoxicity [12] 0.041% [at 15.8 µM] | cytotoxicity increase [14] -6.06% [at 15.8 µM] | activity change, negative = cytotoxic [15] -5.35% [at 15.8 µM] | activity change, negative = cytotoxicity [16] -1.39% [at 15.8 µM] | activity change, negative = cytotoxicity [17] 0.282% [at 15.8 µM] | activity change [18] -9.75% [at 15.8 µM] | activity change, negative = cytotoxicity [19] -7.1% [at 15.8 µM]
